# Bioassay records (PubChem BioAssay)
# VCAM1 TNFa pot: potentiators of TNFa-induced VCAM1 expression, primary screen, imaging, HUVEC, TNFa stimulus, immunofluorescence | actives 0.19% (n = 93,000) | AID 808, 2007 | activation, % at 2 µM | HUVEC TNFa-stimulated VCAM-1 immunofluorescence, high-content imaging; scaled per plate to unstimulated/TNFa-only wells;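 active = activation above the screen mean plus 3 SD, with well images confirming the hit on visual review, cut at about 28% in these data, passing the limit was not always enough; inconclusive = activation above that limit but images do not confirm it; inactive = activation not above that limit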;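 note: signal is the number of cytoplasmic VCAM-1 stained grains per positive cell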
# VCAM1 pot confirm: potentiators of TNFa-induced VCAM1 expression, confirmation, imaging, HUVEC, triplicate retest; HUVEC TNFa-stimulated VCAM-1 immunofluorescence imaging; 230 tested, under 10 active; shares compounds with VCAM1 TNFa pot; activation, % at 2 µM;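 active = activation above 30% in triplicate retests at 2 µM, then confirmed by visual review of the well images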;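 note: scaled per plate between unstimulated and TNFa-stimulated DMSO control wells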
# The depositor's hits bear a star; ? = inconclusive. Many of the other results were omitted from the sample, so hits are more common in it than they were.
SMILES,VCAM1 TNFa pot,others
O=C1C=C(O)CC(c2ccc(Cl)cc2)C1 (configuration not stated),-2.8,
CCN(CC)C(=O)CSc1nc(-c2cccs2)cc(-c2cccs2)c1C#N,49.9*,VCAM1 pot confirm=-20.5
Cn1c(SCCCC(=O)c2ccc(Br)cc2)nnc1-c1ccncc1,-7.1,
CC(=O)N/C(=C\c1ccccc1Cl)C(=O)O,15.8,
Cc1c(NC(=O)N(C)C)c(=O)n(-c2ccccc2)n1C,1.4,
COC(=O)c1nn(-c2cccc(C(F)(F)F)c2)c(=O)cc1Sc1ccccn1,-12.2,
CCOC(=O)N1CCN(C(=O)C2CCC(CNS(=O)(=O)c3ccccc3)CC2)CC1 (configuration not stated),-9.7,
O=C(c1ccc(-c2ccccc2)cc1)N1CCN(c2ncccn2)CC1,?,VCAM1 pot confirm=-4.3
CCOC(=O)C1=NN(c2ccc(Cl)cc2)C(c2ccccc2)CC1=O (configuration not stated),-25.6,
Cc1ccc(S(=O)(=O)N2CCN(S(C)(=O)=O)CC2)cc1,7.0,
CCCC1=C(C(=O)OCC)C(c2c(C)nn(-c3ccccc3)c2Cl)C(C#N)=C(N)O1 (configuration not stated),43.6*,VCAM1 pot confirm=-24.0
CCc1nnc(NC(=O)c2ccc3c(c2)C(=O)N(CC(C)C)C3=O)s1,-14.3,
COc1ccc(N2C(=O)CC(n3c(CCCCO)nc4ccccc43)C2=O)cc1 (configuration not stated),0.6,
Cc1c(C(=O)O)sc2nc3n(c(=O)c12)CCC(C)CC3 (configuration not stated),0.0,
CC(C)(C)NC(=O)NC(=O)COC(=O)c1cc(=O)[nH]c2ccccc12,-8.0,
CCCn1c(SCC(=O)Nc2sc(C)c(C)c2C(=O)OCC)nc2c1c(=O)n(C)c(=O)n2C,31.0*,VCAM1 pot confirm=-12.3
CCOC(=O)c1cc(C)n(CCc2ccccc2)c1C,-9.0,
CC(C)(C)C(=O)NC(NC(=S)Nc1sc2c(c1C#N)CCCC2)C(Cl)(Cl)Cl (configuration not stated),3.4,
CC1CCCC(N2CCN(C(=O)c3cccc(F)c3)CC2)C1 (configuration not stated),9.5,
COc1cc(C2CC(=O)C=C(O)C2)cc(OC)c1OC (configuration not stated),16.1,
CCOC(=O)Cc1nnc(NC(=O)CSc2nnc3c4ccccc4n(C)c3n2)s1,-8.2,
COc1ccc(C(=O)c2ccc(N3CCN(C4CC(=O)NC4=O)CC3)cc2)cc1F (configuration not stated),-7.0,
c1ccc(CC2CCN(c3nc(N4CCOCC4)nc(N4CCOCC4)n3)CC2)cc1,-20.8,
C=CCNC(=O)c1onc(CSc2ccccc2CC)c1C(=O)O,1.0,
CCOC(=O)c1cnn(-c2ccccc2)c1-n1cccc1C(=O)C(=O)Nc1ccc(OC)cc1,10.7,
SMILES,VCAM1 TNFa pot,others
O=C(c1ccc2c(c1)[nH]c(=S)n1c3ccccc3nc21)N1CCN(c2ncccn2)CC1,-1.0,
COc1ccccc1C(=O)N/C(=C/c1ccc(Br)cc1)C(=O)NCC(=O)O,-8.5,
CCn1c2c(c3cc(OCC(C)C)ccc31)CCCC2=O,47.0*,VCAM1 pot confirm=-10.6
O=C(NCc1ccco1)c1ccccc1F,1.3,
COc1cc(OC)c(C(=O)Nc2ccc(S(=O)(=O)Nc3ncccn3)cc2)cc1OC,-9.9,
CCN(CC)C(=O)CSc1nc(N)c(C#N)c(-c2cccs2)c1C#N,-12.8,
COc1ccc(-n2cnnc2SCCC#N)cc1,?,VCAM1 pot confirm=-8.3
CSC1=NCCN1C(=O)COc1ccc2ccccc2c1,30.1*,VCAM1 pot confirm=-10.1
Cc1ccc(S(=O)(=O)N2CCOCC2)cc1C(=O)OCC(=O)N1CCc2ccccc2C1,3.0,
CCCn1nc([N+](=O)[O-])c(C(C#N)c2nc3ccccc3s2)c(Cl)c1=O (configuration not stated),-50.7,
CCN(CC)c1ccc(C2CC(=O)Nc3cc(OC)c(OC)cc32)cc1 (configuration not stated),-24.0,
O=C(N/N=C/c1ccccc1Cl)c1cccc(F)c1,55.8*,VCAM1 pot confirm=-11.9
COCc1nc2ccccc2n1CCCOc1ccccc1,?,VCAM1 pot confirm=-15.5
Cc1cccc(N(CC(N)=O)C2SC(=O)NC2=O)c1 (configuration not stated),-5.7,
CCCc1nn(-c2ccccc2)c2c1C(c1cccs1)C(C#N)=C(N)O2 (configuration not stated),8.4,
CCOc1cc(NC(=O)c2ccccn2)c(OCC)cc1NC(=O)CC(C)C,-9.0,
NC(=O)C1CCN(C(=O)CCCCCn2c(=O)[nH]c3ccsc3c2=O)CC1,?,VCAM1 pot confirm=-6.7
COc1ccc(C(=O)NCC(C)(C)SCc2c(C)cc(C)cc2C)cc1,3.9,
CCOc1ccc(-c2nnn(CC(=O)NCc3ccc4c(c3)OCO4)n2)cc1,3.9,
CC1CCCC(NC(=O)COC(=O)c2ccc3ccccc3n2)C1C (configuration not stated),-28.4,
CCOCCCNC(=O)CCSc1ccc(C)cc1,10.2,
CCn1c(CNC(=O)C(C)(C)C)nc2ccccc21,-5.9,
COc1ccccc1C(=O)NC(C)C(c1cccs1)N1CCN(C)CC1 (configuration not stated),21.4,
O=C(NC1CCSC1=O)c1cccc(C(=O)NC2CCSC2=O)c1 (configuration not stated),-1.3,
Cc1cccc(C(=O)Nc2ccccc2C(=O)OCc2c(C)noc2C)c1,-2.7,
SMILES,VCAM1 TNFa pot,others
CCCCS(=O)CC(O)COCC (configuration not stated),-24.6,
O=C(c1cccc(COc2cccc3ccccc23)c1)N1CCCC1,21.6,
CCc1ccc(OCC(=O)NCc2ccco2)c(Br)c1,-6.8,
COc1cccc(CNC(=O)C2CCN(S(=O)(=O)c3ccc4c(c3)CCC(=O)N4)CC2)c1,-3.4,
Cc1ccc(S(=O)(=O)NC(=O)NCc2ccc(Cl)cc2)cc1,-16.7,
CC(=O)c1c(N2CCC(C(N)=O)CC2)nc(=S)n(-c2ccccc2)c1C,0.9,
CCCCCOP(=O)(OCCCCC)C1(NS(=O)(=O)c2ccccc2)C=CC(=O)c2ccccc21 (configuration not stated),-4.9,
O=c1c2ccccc2nc(-c2ccoc2)n1CCc1ccccc1,-2.2,
COc1cccc(Nc2nc(=O)[nH]nc2C)c1,29.3,
CN(C)S(=O)(=O)N(CCN1CCOCC1)Cc1ccccc1F,45.2*,VCAM1 pot confirm=-8.2
N#CCCNC(=O)CCN1CCOCC1,-2.1,
COc1ccc(CCC(C)NC2C3CC4CC(C3)CC2C4)cc1 (configuration not stated),-1.4,
CCn1c(=O)c2c(cnn2C)c2ccccc21,-13.2,
CC(C)(C)c1ccc(-c2nnc(SCCC#N)n2C2CCCC2)cc1,4.6,
COc1ccc(C)cc1NC(=O)CN(Cc1nnc(-c2ccc(Cl)cc2)o1)C1CCCC1,-1.2,
COc1ccc(S(=O)(=O)NCC2CCC(C(=O)N3CCC4(CC3)OCCO4)CC2)cc1 (configuration not stated),?,VCAM1 pot confirm=-16.9
COc1ccc(CN2CCN(S(=O)(=O)c3ccccc3)CC2)c(OC)c1,5.9,
CCOC(=O)C(C)c1ccc2cc(OC)ccc2c1 (configuration not stated),-9.1,
Cc1cc(C)c(C(N)=O)c(Nc2cccc3ccccc23)n1,-0.9,
CC(C)CCNC(=O)CSc1nnc(-c2ccc(S(=O)(=O)N3CCCC3)cc2)n1C,7.2,
O=C(Nc1ccc(-c2nc3cc(Cl)ccc3o2)cc1)C1CCCO1 (configuration not stated),34.0,
N#CC1=C(N)Oc2n[nH]c(-c3ccccc3)c2C1c1cccnc1 (configuration not stated),94.0*,VCAM1 pot confirm=-14.1
CCOC(=O)c1ccc(-n2[nH]c(-c3ccccc3)cc2=O)cc1,5.3,
O=C(CSc1nnc(Cc2cccs2)n1-c1ccccc1)NCc1ccc2c(c1)OCO2,14.6,
CC1CCc2nc(NC(=O)C3CCCO3)sc2C1 (configuration not stated),-11.9,
O=C1CC(c2ccccc2)Cc2nc3ncnn3cc21 (configuration not stated),-59.8,
COc1ccc(CS(=O)(=O)/C(Cl)=C(/Cl)C(=O)Nc2ccc(OC)nc2)cc1,-41.8,
CCOC(=O)N1CCC(n2c(=S)[nH]c3cc(OC)c(OC)cc3c2=O)CC1,0.7,
Cc1cccn2cc(CNC(=O)C3CCCCC3)nc12,59.5*,VCAM1 pot confirm=-13.5
